# CatB mixtures – human cathepsin B inhibition by mixtures; inhibition, %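 (ten-compound pools at 5 µM per compound and 50 µM total)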; Purified cathepsin B, AMC dipeptide fluorescence, compound mixtures; P07858; AID 488; 0.06% of 62,000 active; in the data active = inhibition above about 22%, passing the limit was not always enough; inconclusive = no clear call, values can overlap the other calls;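 also: 0% = enzyme without compound and 100% = no enzyme blank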
# CatL inh – blocks human cathepsin L protease activity; 0.17% of 58,000 active; purified cathepsin L, fluorogenic substrate, fluorescence; inhibition, %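 (tested at 10 µM)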; in the data active = inhibition above about 45%;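 also: 0% = enzyme with no compound and 100% = no enzyme blank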
# CatS inh – inhibitors of human cathepsin S | P25774 | recombinant cathepsin S, AMC dipeptide fluorescence, pooled mixtures | inhibition, %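 (tested at 5 µM per compound within 10-compound mixtures)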 | 0.06% of 62,000 active; in the data active = inhibition above about 32%, passing the limit was not always enough; inconclusive = no clear call, values can overlap the other calls;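 also: 0% = enzyme without compound and 100% = blank without enzyme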
# Target sequence (P25774 115-331 limits assumed): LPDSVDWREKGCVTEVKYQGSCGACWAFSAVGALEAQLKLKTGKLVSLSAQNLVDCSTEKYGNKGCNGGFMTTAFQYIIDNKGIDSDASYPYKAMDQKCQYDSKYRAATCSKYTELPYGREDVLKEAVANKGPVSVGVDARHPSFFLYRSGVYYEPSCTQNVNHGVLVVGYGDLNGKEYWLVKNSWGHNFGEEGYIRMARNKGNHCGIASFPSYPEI
# C1s inh – human complement C1s inhibition; mean inhibition % of two 10-compound mixtures (stronger effect = higher value), % at 5 µM (by protocol); 0.16% of 62,000 active; purified C1s, fluorogenic AMC substrate, pooled mixtures; P09871;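 active = inhibition above 20% in each of the two 10-compound mixture wells holding the compound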;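 also: 0% = enzyme wells lacking compound mixture and 100% = no-enzyme blank wells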
# Cathepsin G inh – inhibitors of human cathepsin G; inhibition, % at 5 µM (by protocol); AID 581; 0.2% of 62,000 active; purified enzyme, AMC-tetrapeptide fluorescence, pooled mixtures; P08311;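 active = inhibition above 20% in each of the two mixture wells holding the compound; inactive = inhibition of 20% or less in either well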;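 also: 0% = enzyme control without mixture and 100% = blank lacking enzyme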
# Target sequence (P08311 21-244 limits assumed): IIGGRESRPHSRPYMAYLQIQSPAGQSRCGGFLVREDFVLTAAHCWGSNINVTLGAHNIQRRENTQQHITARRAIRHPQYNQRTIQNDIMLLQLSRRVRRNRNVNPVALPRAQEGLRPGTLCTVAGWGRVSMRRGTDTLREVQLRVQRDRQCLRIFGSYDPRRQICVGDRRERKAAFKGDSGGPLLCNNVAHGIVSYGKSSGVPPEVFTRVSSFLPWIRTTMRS
# CatB block – blocks human cathepsin B protease activity; P07858; purified cathepsin B, fluorogenic substrate, fluorescence; inhibition, %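 (tested at 10 µM)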; 0.1% of 63,000 active; in the data active = inhibition above about 21%;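 also: 0% = enzyme with no compound and 100% = no enzyme blank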
# * = called active by the depositor; ? = inconclusive; . = not tested or not shown. In the library only some 0.58% were active in any assay of this set; here they are far more common.
SMILES,CatB mixtures,CatL inh,CatS inh,C1s inh,Cathepsin G inh,CatB block
Cc1cc(=O)[nH]c(SCC(=O)c2ccc(C(C)C)cc2)n1,0,23,5,57*,11,-3
COc1ccc(OC)c(-c2cc(C(=O)Nc3c(C)nn(Cc4ccc(Cl)cc4)c3C)no2)c1,1,25,2,11,10,1
COc1ccc2c(c1)CCc1c(C(=O)NCc3ccc(F)cc3)noc1-2,4,-18,-6,44*,93*,-1
CCN=C1SC(CC(=O)Nc2sc(C)c(C)c2C(=O)OC)C(=O)N1CC (stereo not given),5,-7,0,11,9,2
COc1ccc2c(c1)CCc1c(C(=O)Nc3ccn(Cc4ccc(C)cc4)n3)noc1-2,2,-4,-2,11,94*,1
CCCc1cc(C(=O)NCCc2ccccc2)no1,5,.,8,8,9,4
COc1ccc2c(c1)CCc1c(C(=O)NCCc3ccc(OC)c(OC)c3)noc1-2,0,9,-1,-15,52,2
O=C(C(Cc1ccccc1)N1C(=O)C2C3C=CC(C3)C2C1=O)N1CCCCCC1 (stereo not given),-2,-14,-5,35,-5,1
CC1CCN(S(=O)(=O)c2cccc(C(=O)Nc3ccccn3)c2)CC1,-3,10,-6,-78,-6,1
CN(C)S(=O)(=O)c1ccc(C(=O)OCC(=O)NC(=O)NCc2ccccc2)cc1,1,-10,-11,-9,6,5
COc1ccc(C(=O)n2nc(-c3ccco3)nc2SC)cc1OC,3,.,-2,70*,40*,7
COc1ccc(-n2c(=O)c3c4c(sc3n3cnnc23)CC(C)CC4)cc1 (stereo not given),9,48*,31,-3,0,-3
CCn1c(C(=O)NCc2cccnc2)cc2sc(Cl)cc21,2,-2,-1,2,1,2
CC(=O)CCc1c(C)c2cccc(C)c2[nH]c1=O,0,104*,-1,8,10,3
N#Cc1c(N)sc(=S)c2c1CCN(Cc1ccccc1)C2,36,47*,75*,-40,-2,80*
COc1ccccc1-c1cc(C(=O)Nc2cccnc2)no1,-3,-2,-5,3,34*,0
COc1ccc(S(=O)(=O)Nc2nnc(C(C)(C)C)s2)cc1,-4,.,1,2,4,-3
Cc1cccc(-c2nnc3n2N=C(c2ccccc2Br)CS3)c1,1,17,1,2,0,0
O=C(CSCc1cccc(Br)c1)N1CCOCC1,4,.,-7,-1,8,2
CN1CC2(Cc3c1ccc1ccccc31)C(=O)OC(C)(C)OC2=O,-6,-4,-7,-36,42*,0
Cc1nn(Cc2ccc(Cl)c(Cl)c2)c(C)c1NC(=O)c1cc(-c2ccc3c(c2)OCO3)on1,-3,13,3,-25,40*,0
CCCCc1[nH]nc2c1C1(C(=O)N(CC)c3ccccc31)C(C#N)=C(N)O2 (stereo not given),-3,8,1,-28,6,25*
COC(=O)NC1CSCC1OC(=O)c1ccc(Br)cc1 (stereo not given),-14,9,-20,-120,-19,-4
O=C(CCCCn1c(=O)[nH]c2ccsc2c1=O)NCc1cccnc1,25*,-1,2,13,27,0
COc1ccc2c(c1)CCc1c(C(=O)Nc3cc(C)n(Cc4ccc(Cl)cc4)n3)noc1-2,1,0,-4,12,66*,4
SMILES,CatB mixtures,CatL inh,CatS inh,C1s inh,Cathepsin G inh,CatB block
CCOC(=O)Cn1c(-c2nonc2NC(=O)c2ccccc2F)nc2ccccc21,0,-14,-4,8,6,2
O=C(Cc1ccc(-c2ccccc2)cc1)NCCN1CCOCC1,4,-18,0,24*,10,1
O=C(CSc1nnc(-c2ccccc2Br)o1)N1CCc2ccccc2C1,-4,11,?,-30,4,5
Cc1ccnc(N2CCC(C(=O)Nc3cccc(C(F)(F)F)c3)CC2)n1,4,2,-1,12,9,-2
CCOc1ccc(NS(=O)(=O)c2ccc(OCC(=O)N3CCCC3)cc2)cc1,3,5,0,-9,11,2
Cc1cc(C)c2c(=O)n(CC(=O)NCCCN3CCOCC3)sc2n1,5,12,2,14,6,2
Nc1nncn1C(=O)c1ccccc1Cl,2,11,11,6,10,3
C=CCn1c(O)c(CN2CCOCC2)c(C)c(C#N)c1=O,-1,103*,4,3,-2,-3
COC(=O)c1ccc(OC(=O)c2ccco2)cc1,1,-10,-6,34*,5,0
O=c1oc(-c2ccco2)nc2ccccc12,-8,0,-1,48*,74*,3
COc1ccc(-c2nc(SC)n(C(=O)c3ccco3)n2)cc1,5,.,13,63*,20*,5
COc1ccc(-c2cc(C(=O)Nc3c(C)nn(Cc4ccccc4Cl)c3C)no2)cc1,1,-1,3,10,52*,4
O=C(Nc1ccc(OC(=O)c2ccco2)cc1)c1ccco1,2,3,12,30,0,3
Cc1cc(NC(=O)c2cc3nc(C4CC4)cc(C(F)(F)F)n3n2)no1,1,12,10,22*,14,6
CCc1ccc(-c2cn(-c3nc(C)cc(C)n3)c(=N)o2)cc1,5,10,19,52*,8,5
O=C(C1CCCN(S(=O)(=O)c2cccnc2)C1)N1CCn2c1nc1ccccc12 (stereo not given),-2,11,-14,-76,-26,0
COc1ccc(NC(=O)c2cc(-c3ccccc3OC)on2)cc1,38,-5,-14,23,18,-8
Cn1c(CN2CCOCC2)c(C#N)c2ccccc21,2,3,7,1,-3,-5
COc1ccccc1NC(=O)CCC(=O)O,53,22,.,12,11,33*
Cc1cc(C(F)(F)F)nn1CCCNC(=O)c1cnccn1,4,-7,-3,21,17,-2
Nc1nc2n(n1)C1(CCCCC1)C1=C(CCCC1)N2,69*,4,13,-20,-8,39*
CC(=O)c1c(OC(=O)c2ccco2)c2ccccc2n1C,5,17,5,41*,18,4
Nc1ccc2ncccc2c1N,.,79*,.,.,.,7
Cc1sc2nc(-c3ccco3)oc(=O)c2c1C,7,6,2,32*,11,0
CSc1nc(-c2ccco2)nn1C(=O)c1cccs1,-1,14,4,68*,59*,1
CCC(c1nnnn1C(C)(C)C)N1CCN(c2cc(Cl)ccc2C)CC1 (stereo not given),0,13,-8,-3,0,3
Cn1c(C(=O)NCCCN2CCOCC2)cc2c(=O)n(C)c3ccccc3c21,2,10,47*,-3,-3,-5
O=C(NCc1ccco1)c1cc2nc(C3CC3)cc(C(F)(F)F)n2n1,5,0,-4,2,2,-3
